PubChem BioAssay (NCATS)
Records with an inconclusive call do not appear. Where a call stands in place of a potency, no number is given. The source holds several records for some structures; these can differ, active in one and inactive in another. The source made the active and inactive calls. Calls follow the shape of the dose curve; as a rule, active = well fitted inhibition curve with a large enough effect; inconclusive = small, poorly fitted or top-dose-only effect; inactive = flat fitted curve, though single readings scatter.

Target: Phospholipid hydroperoxide glutathione peroxidase GPX4 (Homo sapiens) (UniProt P36969)
Assay: Primary qHTS Assay for Inhibitors of Recombinant Selenoprotein Glutathione Peroxidase 4 (GPX4) (AID 1845192); also: nearly all actives have a fitted effect of over 65% in size
Conditions: recombinant GPX4, GR-coupled NADPH fluorescence, 15 min; series mostly up to 50 µM
Text: Assay Provider: Elias S.J. Arner MD PhD.
Department of Medical Biochemistry and Biophysics
Karolinska Institutet, Solna, Stockholm, Sweden
Selenoprotein glutathione peroxidases (GPX), like the ubiquitously expressed GPX1 and the ferroptosis modulator GPX4, enact their antioxidant activities by reducing hydroperoxides using glutathione. […] GPX1 and GPX4 inhibitors have thus shown promise as anti-cancer agents. Existing inhibitors are often promiscuous, or modulate GPX activity only indirectly, so novel direct inhibitors identified through screening against GPX1 and GPX4 could be valuable. Here, we developed optimized glutathione reductase (GR)-coupled GPX assays for the biochemical high-throughput screen (HTS) of almost 12,000 compounds with known mechanisms of action. Initial hits were triaged using a GR counter-screen, assessed for isoform specificity using a separate GPX2 assay, and were assessed for general selenocysteine-targeting activity using a thioredoxin reductase (TXNRD1) assay. With this suite of assays, we identified novel GPX1/GPX2- and GPX4-specific inhibitors and can here present a validated pipeline for future discovery research for selenoprotein-targeting agents.
SEQUENCE No. (e.g., 1, 2, 3, etc.); […] (e.g., Cells, Incubation, Reagent, etc.); VALUE; DESCRIPTION.
1; Reagent 1; 3 uL; 333.33 nM GPx4 enzyme or no enzyme control in 1536-well, black, solid Greiner assay plate.
2; Compound; 25 nL; Kalypsis pin tool (Wako USA) equipped with a 1536-well pin head.
3; Incubation; 30 min; room temperature.
4; Reagent 2; 1 uL; 500 nM GR, 5 mM GSH, 2.5 mM NADPH solution
5; Reagent 3; 1 uL; 2.5 mM CHP in 50% EtOH.
6; Detection; Fluorescence; ViewLux microplate reader, excitation 340 nm and emission 450 nm.
7; Incubation; 15 min; room temperature.
8; Detection; Fluorescence; ViewLux microplate reader, excitation 340 nm and emission 450 nm.
NOTES (numbers refer to Sequence numbers above)
1. 3 µL of 333.33 nM GPX4 and 0.016% BSA in assay buffer (50 mM Tris-HCl, 2 mM EDTA (pH 7.5), 150 mM NaCl) was added to columns 3-48 of 1536-well plates using a BioRAPTR Flying Reagent Dispenser (Let's Go Robotics (LGR), Carlsbad, CA). A no-enzyme control (0.01% BSA in TES assay buffer) was added to columns 1-2.
2. 25 nL, library and DMSO controls were added to each well with a pin tool (Kalypsys).
3. The assay plates were incubated for 30 minutes at room temperature.
4. 1 µL of master mix (500 nM glutathione reductase (GR), 5 mM reduced glutathione (GSH), 2.5 mM NADPH in assay buffer) was added.
5. 1 µL of cumene hydroperoxide (CHP) ([2.5 mM] in 50% EtOH) was then added within 5 minutes to initiate the reaction. Final concentrations were: 200 nM GPX4, 1 mM GSH, 0.5 mM CHP, 0.5 mM NADPH, 100 nM GR, 0.01% BSA.
6. Initial fluorescence readout (t=0) at 340/450 nm was measured using a ViewLux multimodal detector (PerkinElmer, Waltham, MA).
8. Endpoint fluorescence readout (t=15) at 340/450 nm was measured 15 min after room temperature incubation.
Potency is read from the fitted curve at half-maximal effect.

Sequence of Phospholipid hydroperoxide glutathione peroxidase GPX4 (Homo sapiens) (P36969 whole entry, looked up): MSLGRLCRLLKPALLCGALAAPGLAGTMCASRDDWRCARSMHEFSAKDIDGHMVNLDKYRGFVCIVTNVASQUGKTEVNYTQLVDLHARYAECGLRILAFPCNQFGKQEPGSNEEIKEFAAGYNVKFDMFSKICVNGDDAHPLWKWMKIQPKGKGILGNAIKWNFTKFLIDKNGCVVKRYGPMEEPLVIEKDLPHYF

Compound | Potency
C[C@@H]1CC(=O)NN=C1c1ccc(NN=C(C#N)C#N)cc1 | inactive
Cc1cc(C(C)(C)C)cc(C)c1CC1=NCCN1 | inactive
NC(CO)C(=O)NNCc1ccc(O)c(O)c1O (stereo not given) | inactive
CS(=O)(=O)CCNCc1ccc(-c2ccc3ncnc(Nc4ccc(OCc5cccc(F)c5)c(Cl)c4)c3c2)o1 | inactive
CC#C[C@]1(O)CC[C@H]2[C@@H]3CCC4=CC(=O)CCC4=C3[C@@H](c3ccc(N(C)C)cc3)C[C@@]21C | inactive
CCOC(=O)C(C)(C)Oc1ccc(Cl)cc1 | inactive
COc1cc2nc(N3CCN(C(=O)C4COc5ccccc5O4)CC3)nc(N)c2cc1OC (stereo not given) | inactive
Cc1ccc(-c2cc(C(F)(F)F)nn2-c2ccc(S(N)(=O)=O)cc2)cc1 | inactive
COc1ccccc1N1CCN(CC(O)COc2cccc3ccccc23)CC1 (stereo not given) | inactive
CN(C)CCCN1c2ccccc2CCc2ccc(Cl)cc21 | inactive
O=C(c1ccc(OCCN2CCCCC2)cc1)c1c(-c2ccc(O)cc2)sc2cc(O)ccc12 | inactive
OCCN1CCN(CCCN2c3ccccc3Sc3ccc(C(F)(F)F)cc32)CC1 | inactive
COc1cc2c(c(OC)c1OC)-c1ccc(OC)c(=O)cc1[C@@H](NC(C)=O)CC2 | inactive
CCC1(c2ccccc2)C(=O)NCNC1=O | inactive
CCc1cccc2c3c([nH]c12)C(CC)(CC(=O)O)OCC3 (stereo not given) | inactive
O=C(CCCN1CCC(O)(c2ccc(Cl)cc2)CC1)c1ccc(F)cc1 | inactive
OCCN(CCO)c1nc(N2CCCCC2)c2nc(N(CCO)CCO)nc(N3CCCCC3)c2n1 | inactive
NC(=O)OCC(COC(N)=O)c1ccccc1 | inactive
CC(CCc1ccc(O)cc1)NCCc1ccc(O)c(O)c1 (stereo not given) | inactive
O=C(Nc1ccc([N+](=O)[O-])cc1Cl)c1cc(Cl)ccc1O | inactive

Compound | Potency
O=c1c(O)c(-c2ccc(O)c(O)c2)oc2cc(O)cc(O)c12 | inactive
Cc1ccccc1N1C(=O)c2cc(S(N)(=O)=O)c(Cl)cc2NC1C (stereo not given) | inactive
Nc1nnc(-c2cccc(Cl)c2Cl)c(N)n1 | inactive
CN(Cc1cnc2nc(N)nc(N)c2n1)c1ccc(C(=O)N[C@@H](CCC(=O)O)C(=O)O)cc1 | inactive
CC1COc2c(N3CCN(C)CC3)c(F)cc3c(=O)c(C(=O)O)cn1c23 (stereo not given) | inactive
Cn1ccc2cc3c(cc21)CCN3C(=O)Nc1cccnc1 | inactive
COC(=O)Nc1nc2ccc(C(=O)c3cccs3)cc2[nH]1 | inactive
CCN1CCCC1CNC(=O)c1cc(S(=O)(=O)CC)c(N)cc1OC (stereo not given) | inactive
CC[C@@]1(O)C(=O)OCc2c1cc1n(c2=O)Cc2cc3c(CN(C)C)c(O)ccc3nc2-1 | inactive
CC12CC3CC(C)(C1)CC(N)(C3)C2 | inactive
CN1CCN2c3ccccc3Cc3ccccc3C2C1 (stereo not given) | inactive
Cc1cn([C@H]2C[C@H](N=[N+]=[N-])[C@@H](CO)O2)c(=O)[nH]c1=O | inactive
COc1ccc(CCN(C)CCCC(C#N)(c2ccc(OC)c(OC)c2)C(C)C)cc1OC (stereo not given) | inactive
CC(C)Cc1ccc(C(C)C(=O)O)cc1 (stereo not given) | inactive
Nc1c2c(nc3ccccc13)CCCC2 | inactive
CN(C)CCOC(c1ccccc1)c1ccccc1 | inactive
Cn1cnc2c1c(=O)[nH]c(=O)n2C | inactive
NCCCCCC(=O)O | inactive
O=C1Cc2cc(CCN3CCN(c4nsc5ccccc45)CC3)c(Cl)cc2N1 | 15.8 µM (active) and inactive
COc1ccccc1OCCNCC(O)COc1cccc2[nH]c3ccccc3c12 (stereo not given) | inactive
